The source of these data is PubChem BioAssay (Tox21).

Structures are written as SMILES. Values joined by “and” are separate entries in the source; they are usually repeats but may differ in a detail not shown here. Identical values can stand only once. Records with an inconclusive call do not appear. Entries that show only a call come without a potency. Where a structure was tested more than once in an assay, its records may differ in their call. Active and inactive are the calls of the source. Calls come from the whole dose curve; as a rule, active = well fitted cell-killing curve with a large enough effect in the repeat runs; inconclusive = weak or mixed curves, or effect the other way; inactive = no such curve, though single readings can be large or run the other way.
Potency is the fitted concentration of half-maximal effect.

The assay in a line: qHTS assay to identify small molecule antagonists of the sonic hedgehog signaling (Shh) pathway - cell viability counter screen (AID 1259367). Note: nearly all actives have a fitted effect of over 55% in size. To be noted: NIH/3T3 Gli1-Luc viability, CellTiter-Fluor, 24 h; series mostly up to 92.4 µM. Put shortly:
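Tox21 library chemicals were tested on a Gli1-Luc NIH/3T3 clone (2,000 cells/well) stimulated by conditioned medium; viability was quantified as fluorescence from CellTiter-Fluor reagent added at 23 hr.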
A general note: Quantitative high-throughput screening tests each substance at several concentrations.
On to `CCCCCCCC(=O)OC`, for which the Potency result was “inactive”.
On to `CCN(CC)CCCC(C)Nc1ccnc2cc(Cl)ccc12` (stereo not drawn), for which the viability change, negative = cytotoxic was -9.15% [at 8.39 µM] (inactive) and -19.2% [at 19 µM] (inactive).
`CC1=C(C)S(=O)(=O)CCS1(=O)=O`: the Potency result is “inactive”.
Turning to `OCC(CO)(CBr)CBr`, the Potency entry was “inactive”.
The same measure, in the same setting: with `CN(C)CCC(c1ccc(Cl)cc1)c1ccccn1` (stereo not drawn) the figure was 68.7 µM (active); with `CN(C)CCCN`, “inactive”; with `C=C(C)C(=O)OCCOCCOCCOC(=O)C(=C)C`, “inactive”.
Same read-out and setting: for `CCCCC(CC)CO` (stereo not drawn) the value was “inactive”.
`Cc1ccc(N(C)C)cc1`: the Potency entry was “inactive”.
`O=C(O)c1cc(C(=O)O)cc(S(=O)(=O)O)c1`: the Potency entry is “inactive”.
For `O=C(O)c1ccc(C(=O)O)cc1`, the Potency entry was “inactive”.
Still for that read-out and setting: with `CCCCCCCCCCCCOCCO` the figure was 48.6 µM (active) and inactive.
`CC(O)COCC(C)O` (stereo not drawn): the Potency entry was “inactive”.
With `C[C@H]1C[C@H]2[C@@H]3CCC4=CC(=O)C=C[C@]4(C)[C@@]3(F)[C@@H](O)C[C@]2(C)[C@@]1(O)C(=O)CO`, the Potency result is “inactive”.
As to `CCOC(=O)NNc1nncc2ccccc12`, the Potency result is “inactive”.
Take `COc1ccc(Nc2ccccc2)c(C)c1`: the Potency result is “inactive”.
The same measure, in the same setting: with `O=S(=O)(O)c1ccc2ccccc2c1` the entry was “inactive”.
`Cc1cnc(C(=O)NCCc2ccc(S(=O)(=O)NC(=O)NC3CCCCC3)cc2)cn1`: the Potency result was “inactive”.
Turning to `O=C1CCC(N2C(=O)c3ccccc3C2=O)C(=O)N1` (stereo not drawn), the Potency result is “inactive”.
On the same count and under the same terms, for `OCCOCCN1CCN(C2=Nc3ccccc3Sc3ccccc32)CC1` the value was “inactive”; for `CC[C@H](C)C(=O)O[C@H]1C[C@@H](C)C=C2C=C[C@H](C)[C@H](CC[C@@H]3C[C@@H](O)CC(=O)O3)[C@H]21`, “inactive”; for `CCCCCOC(C)=O`, “inactive”.
Still for that read-out and setting: with `O=[N+]([O-])c1ccc(/C=C/c2ccc([N+](=O)[O-])cc2S(=O)(=O)O)c(S(=O)(=O)O)c1` the entry was “inactive”; with `Cc1cccc(O)c1`, “inactive”; with `CCCCCC(N)=O`, “inactive”.
On to `Cc1ccc(S(N)(=O)=O)cc1`, for which the Potency result was “inactive”.
For `COS(C)(=O)=O`, the Potency result is “inactive”.
On the same count and under the same terms, for `CCCC(C)=O` the value was “inactive”; for `OCc1cccnc1`, “inactive”.
On the same count and under the same terms, with `C=CCOC(=O)c1ccccc1C(=O)OCC=C` the entry was “inactive”.
Turning to `CCCSc1ccc2nc(NC(=O)OC)[nH]c2c1`, the Potency is 2.17 µM (active).
On to `O=P(OC(CCl)CCl)(OC(CCl)CCl)OC(CCl)CCl`, for which the Potency was 30.5 µM (active).
The same measure, in the same setting: for `COc1ccc2cc([C@H](C)C(=O)O)ccc2c1` the value was “inactive”; for `O=C(O)[C@H](O)[C@@H](O)[C@H](O)[C@H](O)CO`, “inactive”.
Same read-out and setting: for `Cc1cc(C)c(C)cc1C` the value was “inactive”.
The same measure, in the same setting: for `CCCCOC(=O)COc1ccc(Cl)cc1Cl` the value was “inactive”; for `C[C@H]1C[C@@H]2[C@H]([C@@H](O)C[C@@]3(C)[C@H]2CC[C@]3(O)C(=O)CO)[C@@]2(C)C=CC(=O)C=C12`, “inactive”; for `C=C(C)C(=O)Nc1ccc(Cl)c(Cl)c1`, “inactive”.
